The values below come from PubChem BioAssay.

Each structure is given as a SMILES string. Active and inactive are the calls of the source.

Assay [1] in a line: small molecules captured by biotinylated probe aFSTL3 – biochemical, small-molecule microarray, fluorescence 635/667, stem cell growth factor project, primary screen (AID 1064).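 Note: measures binding of the biotinylated anti-FSTL3 antibody to printed compounds.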 Conditions: higher = more signal.
A short description of assay [2]: binders from COS7 lysate, DM2A8 probe, primary screen, torsin A project, cell lysate, small-molecule microarray, fluorescence 635/667 (AID 1065). To be noted: higher = more signal, COS7 lysate expressing mutant human TOR1A.
Assay [3] can be described thus: small molecules captured by biotinylated probe aFGF2 – biochemical, small-molecule microarray, fluorescence 635/667, stem cell growth factor project, primary screen (AID 1067).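 Note: measures binding of biotinylated aFGF2 protein to printed compounds on slides; z-score merges feature fluorescence and signal-to-noise across triplicate slides.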 Conditions: higher = more signal.
A short description of assay [4]: small molecules captured by biotinylated probe aFGF10 – biochemical, small-molecule microarray, fluorescence 635/667, stem cell growth factor project, primary screen (AID 1071).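 Note: score merges 667 nm spot intensity and signal to noise from triplicate slides.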 Conditions: higher = more signal.
Assay [5] addresses Neurogenic locus notch homolog protein 2 (Homo sapiens) (UniProt Q04721). Nature of the assay: small molecules binding Notch2 protein – biochemical, small-molecule microarray, 635 nm fluorescence, stem cell growth factors, primary screen (AID 1073). Conditions: higher = more signal.
In assay [6] the target is Pro-neuregulin-1, membrane-bound isoform (Homo sapiens) (UniProt Q02297). Nature of the assay: small molecules binding neuregulin-1 protein – biochemical, small-molecule microarray, fluorescence 635/667, psychiatric disease protein project, primary screen (AID 1075).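 Note: score combines 667 nm spot fluorescence with signal to noise.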 Conditions: NRG1 binding, 635 nm fluorescence, higher = more signal.
Assay [7] relates to Neuregulin-1 EGF-like domain. Nature of the assay: small molecules binding NRG1 EGF domain – biochemical, small-molecule microarray, 635 nm fluorescence, primary screen (AID 1081).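 Note: binding of the protein to compounds printed on small-molecule microarray slides.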 Conditions: higher = more signal.
The nature of assay [8]: FRG1 expression reporter modulators in myotubes – cell-based, C2C12 myotubes, firefly/Renilla luciferase, luminescence, FRG1 inhibition for FSHD, primary screen (AID 1084). Conditions: FRG1 promoter luciferase, higher = more signal, called active from +8 up or from −8 down.
Assay [9] in a line: small molecules captured by biotinylated probe aFST – biochemical, small-molecule microarray, fluorescence 635/667, stem cell growth factor project, primary screen (AID 1086).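 Note: score merges 667 nm fluorescence with signal-to-noise of each printed compound spot.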 Conditions: higher = more signal.
Assay [10] is described as follows: binders of probe aHhip on microarray, primary screen, stem cell growth factor project, biochemical, small-molecule microarray, fluorescence 635/667 (AID 1087).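 Note: score merges spot fluorescence at 667nm with spot signal to noise ratio.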 Conditions: higher = more signal.
In assay [11] the test system is PRMT1 (protein arginine N-methyltransferase 1). Nature of the assay: small molecules binding arginine methyltransferase PRMT1 – biochemical, small-molecule microarray, 635 nm fluorescence, primary screen (AID 1088).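 Note: binding of Prmt1 protein to compounds spotted on small-molecule microarray slides.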 Conditions: higher = more signal.
The nature of assay [12]: growth effects on S. cerevisiae YJM789 – YJM789 clinical isolate, OD600, 24 h, basal, primary screen (AID 1089).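 Note: growth of clinical yeast isolate S. cerevisiae YJM 789 seeded 1000 cells per well; test concentration not given here.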 Conditions: higher = more signal, called active from +8 up or from −8 down.
Assay [13] can be described thus: S. pombe growth modifiers, basal conditions – strain 972, OD600, 24 h, no modulator, primary screen (AID 1090).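 Note: basal condition with compound alone and no growth modifier present; test concentration not given here.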 Conditions: S. pombe 972 growth, higher = more signal, called active from +8 up or from −8 down.
Assay [14] is described as follows: budding yeast growth modifiers under rapamycin – strain BY4716, OD600, 96 h, primary screen (AID 1091). Note: test concentration not given here. To be noted: S. cerevisiae BY4716 + rapamycin, higher = more signal, called active from +8 up or from −8 down.
Assay [15] addresses Torsin-1A-interacting protein 2 (Homo sapiens) (UniProt Q8NFQ8). Put plainly: small molecules binding lysate-expressed LULL1 – cell lysate, human LULL1 lysate, 635/667 nm fluorescence, primary screen (AID 1092).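 Note: probe is lysate of COS7 cells overexpressing human LULL1; score merges per-feature 667 nm fluorescence with signal-to-noise.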 Conditions: small-molecule microarray, hLULL1 lysate binding, 635 nm fluorescence; higher = more signal.
Assay [16] is described as follows: optical density change of DRC41 E. coli – strain DRC41, OD650, 24 h, E. coli filamentation project, primary screen (AID 1093).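 Note: MC1000 strain lacking acrAB efflux and sulA so SOS filamentation is blocked; test concentration not given here.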 Conditions: E. coli DRC41 growth, higher = more signal, called active from +8 up or from −8 down.
The nature of assay [17]: probe aLefty2 binding to arrayed compounds – biochemical, biotinylated probe, 635/667 nm fluorescence, primary screen (AID 1094).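 Note: score merges spot fluorescence near 667 nm with spot signal-to-noise ratio.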 Conditions: small-molecule microarray, higher = more signal.
The subject of assay [18] is Noggin (protein binding on small-molecule microarray). Nature of the assay: small molecules binding Noggin protein – biochemical, 635/667 nm fluorescence, primary screen (AID 1095).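 Note: score merges 667 nm feature fluorescence with signal to noise over triplicate slides.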 Conditions: 635 nm fluorescence, higher = more signal.
In assay [19] the target is Neurogenic locus notch homolog protein 3 (Homo sapiens) (UniProt Q9UM47). Nature of the assay: small molecules binding NOTCH3 protein – biochemical, 635/667 nm fluorescence, primary screen (AID 1096). Conditions: small-molecule microarray, 635 nm fluorescence, higher = more signal.
Assay [20] can be described thus: probe aEGFR binding to arrayed compounds – biochemical, biotinylated probe, 635/667 nm fluorescence, primary screen (AID 1097).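 Note: probe is a biotinylated anti-EGFR antibody binding compounds printed on slides; score combines fluorescence near 667 nm and signal to noise of each spot.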 To be noted: small-molecule microarray, higher = more signal.

Chain of Torsin-1A-interacting protein 2 (Homo sapiens) (Q8NFQ8 whole entry, looked up): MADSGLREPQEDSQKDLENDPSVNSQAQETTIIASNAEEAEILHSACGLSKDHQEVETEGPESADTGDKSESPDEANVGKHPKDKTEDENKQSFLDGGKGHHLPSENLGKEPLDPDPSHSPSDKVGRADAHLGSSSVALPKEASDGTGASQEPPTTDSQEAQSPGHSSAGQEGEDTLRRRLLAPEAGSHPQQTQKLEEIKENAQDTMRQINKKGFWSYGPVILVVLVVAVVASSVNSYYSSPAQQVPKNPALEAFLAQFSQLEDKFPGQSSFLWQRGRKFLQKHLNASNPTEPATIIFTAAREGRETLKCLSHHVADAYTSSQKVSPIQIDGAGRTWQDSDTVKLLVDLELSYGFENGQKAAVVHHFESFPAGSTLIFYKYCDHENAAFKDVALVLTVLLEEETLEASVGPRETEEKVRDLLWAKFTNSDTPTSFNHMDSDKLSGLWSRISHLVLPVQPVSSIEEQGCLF
Chain of Neurogenic locus notch homolog protein 2 (Homo sapiens) (Q04721 whole entry, looked up, canonical isoform): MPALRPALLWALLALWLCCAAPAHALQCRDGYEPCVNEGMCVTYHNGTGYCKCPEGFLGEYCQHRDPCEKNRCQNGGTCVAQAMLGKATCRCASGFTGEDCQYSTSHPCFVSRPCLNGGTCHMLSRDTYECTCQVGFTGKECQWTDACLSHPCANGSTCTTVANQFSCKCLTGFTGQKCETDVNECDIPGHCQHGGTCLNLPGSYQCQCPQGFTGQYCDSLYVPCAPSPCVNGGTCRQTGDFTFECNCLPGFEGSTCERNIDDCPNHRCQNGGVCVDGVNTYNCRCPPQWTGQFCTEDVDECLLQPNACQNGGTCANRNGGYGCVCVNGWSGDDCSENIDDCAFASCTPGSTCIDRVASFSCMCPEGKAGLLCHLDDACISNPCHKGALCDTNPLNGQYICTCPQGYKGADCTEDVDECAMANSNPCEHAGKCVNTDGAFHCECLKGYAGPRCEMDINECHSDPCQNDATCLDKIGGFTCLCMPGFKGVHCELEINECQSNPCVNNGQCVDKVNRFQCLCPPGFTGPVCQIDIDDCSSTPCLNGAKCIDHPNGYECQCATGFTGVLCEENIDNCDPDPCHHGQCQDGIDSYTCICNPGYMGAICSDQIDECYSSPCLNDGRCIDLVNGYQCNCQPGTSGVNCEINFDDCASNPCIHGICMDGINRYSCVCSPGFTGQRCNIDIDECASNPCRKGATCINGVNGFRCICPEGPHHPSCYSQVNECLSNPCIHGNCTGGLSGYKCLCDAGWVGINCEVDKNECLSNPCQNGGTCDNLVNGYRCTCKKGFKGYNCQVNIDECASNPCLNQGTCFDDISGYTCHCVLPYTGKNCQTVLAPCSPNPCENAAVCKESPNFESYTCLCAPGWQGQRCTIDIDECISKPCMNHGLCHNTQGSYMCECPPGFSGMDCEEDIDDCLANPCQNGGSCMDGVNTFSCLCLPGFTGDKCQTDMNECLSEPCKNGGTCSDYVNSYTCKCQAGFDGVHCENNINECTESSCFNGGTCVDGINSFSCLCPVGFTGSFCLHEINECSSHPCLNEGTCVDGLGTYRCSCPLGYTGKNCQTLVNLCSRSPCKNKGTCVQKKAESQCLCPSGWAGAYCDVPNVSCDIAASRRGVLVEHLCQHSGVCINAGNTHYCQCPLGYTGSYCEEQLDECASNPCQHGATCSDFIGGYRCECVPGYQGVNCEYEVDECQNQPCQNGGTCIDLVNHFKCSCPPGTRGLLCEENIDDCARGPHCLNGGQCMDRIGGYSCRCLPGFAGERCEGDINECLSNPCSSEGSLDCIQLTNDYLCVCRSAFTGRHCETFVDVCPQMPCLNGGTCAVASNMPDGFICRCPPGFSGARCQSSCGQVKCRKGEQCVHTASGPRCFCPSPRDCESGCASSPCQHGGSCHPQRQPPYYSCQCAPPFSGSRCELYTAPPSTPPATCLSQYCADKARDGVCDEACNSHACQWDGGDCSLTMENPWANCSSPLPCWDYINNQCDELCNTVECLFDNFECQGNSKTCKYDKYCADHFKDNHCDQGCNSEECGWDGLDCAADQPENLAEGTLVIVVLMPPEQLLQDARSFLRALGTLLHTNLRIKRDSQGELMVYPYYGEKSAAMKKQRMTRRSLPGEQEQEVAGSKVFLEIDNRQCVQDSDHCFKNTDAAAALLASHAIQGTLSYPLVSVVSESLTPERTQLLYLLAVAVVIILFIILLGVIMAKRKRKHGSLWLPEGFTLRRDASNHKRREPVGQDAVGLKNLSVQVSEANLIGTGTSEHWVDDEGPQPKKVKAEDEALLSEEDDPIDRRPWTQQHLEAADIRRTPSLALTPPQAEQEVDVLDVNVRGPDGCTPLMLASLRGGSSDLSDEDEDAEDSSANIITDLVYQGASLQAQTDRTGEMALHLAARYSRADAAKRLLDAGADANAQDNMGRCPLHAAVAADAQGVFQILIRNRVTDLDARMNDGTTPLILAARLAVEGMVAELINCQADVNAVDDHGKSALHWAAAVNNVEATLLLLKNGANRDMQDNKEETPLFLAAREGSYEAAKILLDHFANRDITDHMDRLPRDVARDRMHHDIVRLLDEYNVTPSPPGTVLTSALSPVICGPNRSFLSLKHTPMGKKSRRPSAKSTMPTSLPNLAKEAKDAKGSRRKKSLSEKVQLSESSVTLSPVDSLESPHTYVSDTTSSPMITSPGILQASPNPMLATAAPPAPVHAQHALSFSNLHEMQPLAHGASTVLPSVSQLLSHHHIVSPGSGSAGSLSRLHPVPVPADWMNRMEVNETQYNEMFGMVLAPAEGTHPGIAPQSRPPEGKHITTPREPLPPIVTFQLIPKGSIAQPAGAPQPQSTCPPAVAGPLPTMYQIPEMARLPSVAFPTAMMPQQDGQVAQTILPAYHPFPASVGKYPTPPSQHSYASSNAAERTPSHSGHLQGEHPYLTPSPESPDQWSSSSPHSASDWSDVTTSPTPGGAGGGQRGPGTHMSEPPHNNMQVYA
Chain of Pro-neuregulin-1, membrane-bound isoform (Homo sapiens) (Q02297 whole entry, looked up, the tested form may be a part, canonical isoform): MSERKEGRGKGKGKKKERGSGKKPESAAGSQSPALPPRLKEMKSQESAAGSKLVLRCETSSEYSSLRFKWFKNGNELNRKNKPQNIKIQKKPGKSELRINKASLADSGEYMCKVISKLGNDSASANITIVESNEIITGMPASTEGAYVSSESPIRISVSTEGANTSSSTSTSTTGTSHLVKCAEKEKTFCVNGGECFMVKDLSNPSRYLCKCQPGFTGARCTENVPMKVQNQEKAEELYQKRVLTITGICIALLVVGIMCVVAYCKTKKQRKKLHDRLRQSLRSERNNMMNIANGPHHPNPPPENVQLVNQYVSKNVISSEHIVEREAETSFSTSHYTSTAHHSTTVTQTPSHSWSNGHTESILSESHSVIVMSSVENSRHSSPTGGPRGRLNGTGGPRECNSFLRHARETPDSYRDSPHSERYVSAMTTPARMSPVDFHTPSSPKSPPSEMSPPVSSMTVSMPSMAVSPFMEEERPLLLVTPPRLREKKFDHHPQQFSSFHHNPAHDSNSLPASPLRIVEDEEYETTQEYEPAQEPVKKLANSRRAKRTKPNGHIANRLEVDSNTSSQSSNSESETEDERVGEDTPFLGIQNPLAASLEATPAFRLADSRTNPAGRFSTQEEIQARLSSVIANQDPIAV

With `O=c1cccc(-c2ccc(F)cc2)o1`, the composite z-score was -0.227 in assay [1]; -0.0321 in assay [2]; -0.0455 in [3]; 0.255 in [4]; 0.607 in assay [5]; -0.219 in assay [6]. In addition, the composite z-score in assay [7] is 1.08; in [9], 0.552; in [10], 0.643; in assay [11], 0.777; in [15], -0.326; in assay [17], -0.0591. The composite z-score was 0.245 in assay [18], 0.784 in assay [19] and 0.132 in assay [20]. Besides, the z-score in assay [8] is 0.855 (inactive); in [12], -1.28 (inactive); in assay [13], -0.0295 (inactive); in assay [14] it was -0.313 (inactive); in [16] it was -0.428 (inactive).
With `COc1ccc(C(=O)Nc2cccc(CN3C(=O)[C@@]4(O[C@@H](CC(=O)N(CCO)Cc5ccccc5)[C@H]([Si](C)(C)c5ccc(OC)cc5)[C@H]4C)c4ccccc43)c2)cc1`, the composite z-score is -0.117 in assay [1]; 0.741 in [2]; -0.119 in [3]; 0.079 in assay [4]; -0.342 in assay [5]; 0.585 in assay [6]. In addition, the composite z-score is 1.09 in assay [7]; -0.141 in assay [9]; 0.0274 in [10]; 0.931 in assay [11]; 1.94 in assay [15]; -0.175 in assay [17]. Further, the results for the composite z-score in assay [18], in assay [19] and in [20] were 0.8, 0.487 and -0.201, respectively. Also, the z-score in assay [8] was -2.55 (inactive); in assay [12], -1.42 (inactive); in assay [13] it was -0.9 (inactive); in assay [14] it was 2.85 (inactive); in assay [16] it was 0.904 (inactive).
For the compound `COCCCNC(=O)[C@@H]1c2ccccc2C(=O)N(C2Cc3ccccc3C2)[C@H]1c1ccc(CO)cc1`, the composite z-score in [1] was -0.0989; in assay [2] it was 0.703; in assay [3], -0.151; in [4], 0.0338; in [5] it was -0.0746; in assay [6], 0.209. Moreover, the composite z-score in assay [7] is 1.4; in assay [9], 0.506; in assay [10] it was -0.137; in assay [11] it was 1.17; in assay [15], 1.74; in assay [17], -0.0237. Moreover, the composite z-score in [18] was 0.163; in [19], -0.0847; in [20], -0.0549. The z-score in [8] is 0.0504 (inactive); in assay [12] it was 0.0011 (inactive); in [13], -0.471 (inactive); in assay [14], -0.559 (inactive); in [16] it was 0.935 (inactive).
Take `Cc1ccc(S[C@]2(C(=O)NCc3ccccc3)CC(=O)N(Cc3cc(C(F)(F)F)cc(C(F)(F)F)c3)[C@@H]2c2ccc(CO)cc2I)cc1`: the composite z-score in assay [1] is 0.436; in assay [2], -0.3; in [3] it was -0.0767; in [4] it was -1.03; in [5] it was -1.44; in assay [6] it was 1.11. In addition, the composite z-score in [7] is 0.623; in assay [9], -0.292; in [10] it was -0.132; in [11] it was -0.455; in assay [15], 0.742; in assay [17], 0.01. The figures for the composite z-score in assay [18], in assay [19] and in assay [20] were -1.71, -1.93 and -0.3, respectively. Moreover, the z-score in assay [8] was -0.452 (inactive); in [12], 0.269 (inactive); in assay [13] it was -2.56 (inactive); in assay [14], 0.49 (inactive); in [16], -0.607 (inactive).
As for `C=C(/C(=C/C[C@@H](OC(C)=O)c1ccc(OCCO)cc1)c1cc(C(=O)OC)ccc1OC)C(C)C`, the composite z-score in assay [1] is -0.247; in assay [2] it was 0.239; in assay [3], -0.155; in [4], 0.29; in assay [5] it was 0.355; in [6] it was 1.67. Besides, the composite z-score in assay [7] was 0.945; in assay [9], -0.034; in [10], 0.0024; in assay [11], 0.629; in assay [15], 1.21; in assay [17] it was -0.152. The values for the composite z-score in assay [18], in assay [19] and in assay [20] were 0.902, 0.843 and -0.176, respectively. The z-score is 2.89 (inactive) in assay [8]; -0.265 (inactive) in [12]; 0.272 (inactive) in assay [13]; -1.5 (inactive) in assay [14]; -0.268 (inactive) in [16].
